USP8 block – human USP8 deubiquitinase inhibition; P40818; 47,000 tested, 4.2% active; purified USP8, Ub-rhodamine cleavage fluorescence, 30 min; inhibition, % at 20 µM; AID 1645853
USP10 inh – blocks human USP10 ubiquitin-rhodamine cleavage. purified USP10, Ub-rhodamine fluorescence, 60 min. AID 1645856. Q14694. inhibition, % at 20 µM. 47,000 tested, 1.1% active
UCHL1 block – blocks human UCHL1 ubiquitin-rhodamine cleavage; P09936; purified UCHL1, Ub-rhodamine cleavage fluorescence; inhibition, % at 20 µM; 47,000 tested, 0.2% active
USP7 inh – blocks human USP7 ubiquitin-rhodamine cleavage | Q93009 | purified USP7, Ub-rhodamine cleavage fluorescence | inhibition, % at 20 µM | 47,000 tested, 0.3% active | AID 1645854
Target sequence (Q93009 whole entry, looked up): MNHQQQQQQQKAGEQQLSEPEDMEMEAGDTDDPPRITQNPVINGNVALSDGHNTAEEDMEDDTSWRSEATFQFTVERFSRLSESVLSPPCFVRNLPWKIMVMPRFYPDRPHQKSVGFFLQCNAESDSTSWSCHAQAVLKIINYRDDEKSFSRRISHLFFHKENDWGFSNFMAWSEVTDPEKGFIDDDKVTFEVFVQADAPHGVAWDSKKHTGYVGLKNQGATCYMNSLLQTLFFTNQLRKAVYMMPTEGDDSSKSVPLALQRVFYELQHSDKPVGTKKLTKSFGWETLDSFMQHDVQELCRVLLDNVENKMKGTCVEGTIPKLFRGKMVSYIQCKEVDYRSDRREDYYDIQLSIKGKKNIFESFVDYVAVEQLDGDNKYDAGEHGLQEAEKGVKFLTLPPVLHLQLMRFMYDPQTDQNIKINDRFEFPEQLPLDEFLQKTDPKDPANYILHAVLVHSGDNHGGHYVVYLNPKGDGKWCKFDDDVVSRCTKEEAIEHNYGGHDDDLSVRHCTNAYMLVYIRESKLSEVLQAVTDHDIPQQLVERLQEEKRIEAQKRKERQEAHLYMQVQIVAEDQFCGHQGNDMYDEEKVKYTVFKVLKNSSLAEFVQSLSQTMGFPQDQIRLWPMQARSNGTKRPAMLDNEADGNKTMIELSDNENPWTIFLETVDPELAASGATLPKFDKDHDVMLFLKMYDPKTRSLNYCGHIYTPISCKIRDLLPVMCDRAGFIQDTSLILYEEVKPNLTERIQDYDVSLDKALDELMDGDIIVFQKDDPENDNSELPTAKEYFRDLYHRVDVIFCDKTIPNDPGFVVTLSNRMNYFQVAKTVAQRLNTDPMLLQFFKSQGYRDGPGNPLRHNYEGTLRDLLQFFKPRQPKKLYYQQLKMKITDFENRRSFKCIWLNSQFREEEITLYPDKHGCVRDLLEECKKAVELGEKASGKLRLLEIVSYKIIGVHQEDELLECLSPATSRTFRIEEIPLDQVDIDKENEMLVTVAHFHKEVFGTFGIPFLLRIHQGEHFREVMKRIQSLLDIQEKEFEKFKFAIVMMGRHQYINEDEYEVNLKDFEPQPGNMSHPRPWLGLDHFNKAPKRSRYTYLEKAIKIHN
The depositor's hits bear a star; . = no result given. Sampled rows, rich in hits. Any-hit rate of the full collection: about 5%. Cut-off read from the data, not from the text of the source: active = inhibition above about 30%; inactive = the rest.

SMILES	USP8 block	USP10 inh	UCHL1 block	USP7 inh
Cc1cc(=O)n2c3c(c4c(cc13)c(CO)cc(=O)n4C)OC2	40*	6	6	0
O=c1c(O)c(-c2ccc(O)c(O)c2)oc2cc(O)cc(O)c12	18	17	34*	-8
Cc1cc(F)ccc1NC(=O)C1CCCN(S(=O)(=O)N2CCOCC2)C1 (centres undefined)	0	-6	2	3
Cc1cccc(Nc2cc(C3CCCN(C(=O)c4ccn[nH]4)C3)ccn2)n1 (centres undefined)	-127	7	5	9
Cc1ccc2c(c1C)NC(=O)[C@]21[C@@H]2C(=O)N(c3cc(Cl)ccc3Cl)C(=O)[C@@H]2[C@@H]2CCCN21	-206	-7	-157	-154
Cc1cccc(NC(=O)c2noc3c2CCc2sccc2-3)n1	94*	6	10	-6
Cc1ccc2cc(-c3noc(CCC(=O)NC4CCCC4)n3)c(=O)[nH]c2c1	75*	47*	9	41*
O=C1CCC(=O)NCCCCCN(O)C(=O)CCC(=O)NCCCCCN(O)C(=O)CCC(=O)NCCCCCN1	9	0	5	-8
O=C(CN(c1ccccc1)S(=O)(=O)c1ccccc1)Oc1cc(Cl)ccc1Cl	30*	5	3	6
O=C(CCC1CCCCC1)Nc1ccccc1C(=O)N1CCOCC1	80*	27	2	11
CC(C)(C)C(=O)[C@@H]1[C@@H](C(=O)c2ccc3c(c2)OCO3)[C@@]2(C(=O)Nc3ccccc32)[C@H]2c3ccccc3C=CN12	93*	16	21	-15
Cc1noc(C)c1CNC(=O)c1ccc2c(c1)OCO2	-2	-3	0	2
COc1cc(OC)c2c(c1)C(=O)C1=C(COC(C)(O)C1)C2=O (centres undefined)	68*	0	16	-13
COc1ccc2c(C)c(CC(=O)N3CCC[C@H]3C(=O)O)c(=O)oc2c1C	18	2	2	-154
Cc1cc(O)ccc1NC(=O)CC(NCCc1ccccc1)C(=O)O (centres undefined)	31*	3	1	6
COc1ccccc1NS(=O)(=O)c1cc(C(=O)NCc2ccncc2)ccc1C	8	1	6	5
O=C(CCc1c[nH]c2ccccc12)N1C[C@@H](O)[C@H](N2CCCC2)C1	5	0	-4	-2
COc1ccc(CNC(=O)c2ccc(N3CCOCC3)c([N+](=O)[O-])c2)cc1	-77	0	0	4
COc1cccc(C(=O)Nc2nc(-c3ccco3)c(-c3ccco3)s2)c1	62*	-8	52*	50*
Cc1ccc(CNC(=O)CCn2cnc3c(-c4ccccc4)noc3c2=O)cc1	-3	0	0	-23
O=C(NCC1CCCOC1)C1(Cc2ccccc2-c2cccnc2)CCOCC1 (centres undefined)	0	-2	0	1
Cn1c2ccccc2c(=O)c2c(=O)n(Cc3ccco3)c(-c3ccccc3F)nc21	90*	61*	11	5
COc1cccc(C2CC(c3ccccc3)=NC3(CCN(C)CC3)N2)c1O (centres undefined)	19	-2	-2	-1
COc1ccc(-n2ccc(=O)c(-c3nc(-c4ccccc4F)no3)n2)cc1OC	45*	-6	2	4
Fc1ccc(-c2nn3c(-c4ccc5c(c4)OCO5)nnc3s2)cc1	64*	0	0	4
SMILES	USP8 block	USP10 inh	UCHL1 block	USP7 inh
COC(=O)c1ccc(N2CCN(C(C)=O)CC2)c(NC(=O)c2ccc(OCc3ccccc3)cc2)c1	20	4	10	8
Cc1nn(-c2ccccc2)c2c1N=C1C(Cl)=CC(Cl)=CN1C21C(=O)Nc2ccccc21 (centres undefined)	94*	4	15	65*
Cc1cc(NC(=O)c2cc(-c3cccnc3)n[nH]2)ccc1Br	98*	38*	16	39*
O=C(O)c1nnn(-c2ccccc2)c1-c1ccccn1	-2	0	1	9
CS(=O)(=O)N1CCN(c2ccc(NC(=O)COc3ccccc3)cc2)CC1	-14	6	-3	4
CCCc1cc(=O)[nH]c(N2CCN(c3ccccc3OC)CC2)n1	1	4	1	-2
O=[N+]([O-])c1cccc(-c2nnc3n2-c2ccccc2SC3)c1	-126	0	-1	-8
COC(=O)C12Oc3ccc(-c4ccc5c(c4O)C(O)=C4C(=O)CC(C)C(O)C4(C(=O)OC)O5)c(O)c3C(O)=C1C(=O)CC(C)C2O (centres undefined)	8	5	5	3
O=c1[nH]c(C2CCN(S(=O)(=O)c3ccc(S(=O)(=O)N4CCOCC4)cc3)CC2)nc2c1nnn2Cc1ccccc1Cl	-40	7	-4	9
Cc1cc(C)c(C(=O)CSc2nnc(-c3ccccc3)o2)cc1C	56*	-4	-2	0
CC(=O)Nc1cccc(C(=O)Nc2ccc(N3CCCC3=O)cc2)c1	3	2	5	6
COc1ccc(S(=O)(=O)N2CCN(C(=O)c3cnc4ccccc4n3)CC2)cc1OC	61*	-2	-2	-13
CC1O[C@@H](c2ccc3c(c2O)C(=O)C2=C(C3=O)[C@@]3(O)C(=O)C(O)[C@](C)(O)C[C@@]3(O)C=C2)CC[C@@H]1OC(=O)/C=C/C=C/C=C/[C@@H]1O[C@@](C)(C(=O)O)O[C@H]1C (some centres undefined)	-79	-5	38*	-18
O=C(Cn1c(CSc2ccccc2)nc2ccccc21)Nc1ccccc1F	51*	10	2	9
Cc1ccc(N2CC(c3nnc(NC(=O)CCc4ccccc4)s3)CC2=O)cc1 (centres undefined)	56*	26	1	9
CC(=O)N1CCO[C@@H]2CCN(C(=O)c3cnccn3)CC[C@H]21	-58	0	-2	2
Cc1cc(Nc2cnccn2)nc(C2CCCN(C(=O)c3ccccc3)C2)n1 (centres undefined)	-11	-5	-6	-7
CCCCCn1c(SCc2cccnc2)nc2cc(C(=O)NCc3ccco3)ccc2c1=O	-3	13	0	-22
COc1cc(OC)cc(-c2nnc3sc(-c4ccco4)nn23)c1	19	0	1	3
c1ccc(-c2cc3n(c2)CCc2cc4c(cc2-3)OCO4)cc1	21	-3	-13	-12
Cc1nn(-c2ccccc2)c2[nH]c(=O)c(CNCc3ccc4c(c3)OCO4)cc12	77*	4	1	7
Cc1ccc(S(=O)(=O)Nc2nc(-c3ccc4c(c3)NC(=O)C(C)O4)c(C)s2)cc1 (centres undefined)	50*	41*	4	13
COc1ccc(/C=C/c2nc(-c3ccc4oc(C)nc4c3)no2)cc1	31*	-2	0	7
Cc1cccc(Nc2nnc(Cc3ccccc3)c(=O)[nH]2)c1	59*	16	2	16
COc1ccc(CNC(=O)CCCc2nnc3c(=O)n(-c4cc(C)cc(C)c4)ccn23)cc1	78*	35*	6	20
SMILES	USP8 block	USP10 inh	UCHL1 block	USP7 inh
O=C(CCCCn1c(=O)c2ccccc2n(CC(=O)Nc2ccc(F)c(Cl)c2)c1=O)NCc1ccco1	59*	12	7	0
CCc1ccc(OCCn2c(CCNC(=O)C3CCCCC3)nc3ccccc32)cc1	69*	28	3	13
CC1CC[C@@]2(OC1)O[C@@H]1[C@H]([C@@H]2C)[C@@]2(C)CCC3C(CCC4C[C@@H](O)[C@H](O)C[C@@]43C)C2[C@@H]1O (some centres undefined)	0	-6	0	3
Cc1ccc(C(=O)Cn2c(=O)n(C(C)C)c3nc(-c4ccco4)nc(C(N)=O)c32)c(C)c1	40*	-2	14	26
Cc1cc(C)cc(NC(=O)CN(CCC(C)C)S(=O)(=O)c2ccccc2F)c1	27	12	8	11
CCOC(=O)C1=C(C)Oc2ncn3nc(-c4ccccn4)nc3c2C1c1ccc(OC)c(OC)c1 (centres undefined)	-225	-1	-2	-4
